In assay [1] the target is PEG-3 (UniProt Q6IN02). The experiment in a line: inhibition of PEG-3 promoter-driven reporter – cell-based, HeLa, luciferase, CREF/GAPDH counter-screen panel, dose response (AID 624167). The following applies: CREF/GAPDH counter-screens; HeLa PEG-Prom luciferase reporter, overnight, run 1, dose range 1, at 100 µM (top of the series) unless noted.
The target of assay [2] is PEG-3 (UniProt Q6IN02). The description is as above. The following applies: CREF/GAPDH counter-screens; HeLa PEG-Prom luciferase reporter, overnight, run 2, dose range 1, at 100 µM (top of the series) unless noted.

Each structure is given as a SMILES string.

Chain of PEG-3 (Q6IN02 whole entry, looked up): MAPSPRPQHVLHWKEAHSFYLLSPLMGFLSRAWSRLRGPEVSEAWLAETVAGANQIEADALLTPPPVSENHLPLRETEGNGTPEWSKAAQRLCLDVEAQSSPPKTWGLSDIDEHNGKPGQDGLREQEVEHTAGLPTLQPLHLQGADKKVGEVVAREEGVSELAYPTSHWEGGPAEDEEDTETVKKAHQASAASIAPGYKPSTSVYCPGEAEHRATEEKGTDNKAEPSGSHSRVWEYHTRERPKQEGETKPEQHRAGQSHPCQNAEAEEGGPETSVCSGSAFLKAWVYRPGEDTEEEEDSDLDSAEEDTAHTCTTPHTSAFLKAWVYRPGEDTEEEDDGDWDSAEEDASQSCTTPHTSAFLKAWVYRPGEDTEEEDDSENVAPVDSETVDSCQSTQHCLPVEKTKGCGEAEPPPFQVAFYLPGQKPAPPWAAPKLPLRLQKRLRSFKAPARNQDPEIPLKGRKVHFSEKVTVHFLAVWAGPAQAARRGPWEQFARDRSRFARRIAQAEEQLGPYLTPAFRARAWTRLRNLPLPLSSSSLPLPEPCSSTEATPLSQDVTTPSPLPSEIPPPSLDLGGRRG

For the compound `CC(C)CN(C(=O)COC(=O)/C=C/c1ccc(Cl)c(Cl)c1)c1c(N)n(Cc2ccccc2)c(=O)[nH]c1=O`, the inhibition was -7.53% in the assay with PEG-3 [1] and -24.4% in the assay with PEG-3 [2].
The like results for `O=S(=O)(NC1CC(NS(=O)(=O)OCC(Cl)(Cl)Cl)C2CCCCC12)OCC(Cl)(Cl)Cl` (configuration not stated) were, in that order, 102% and 99.2%.
For `N=c1n(CCN2CCCC2)c2ccccc2n1CC(O)c1ccc(Cl)c(Cl)c1` (configuration not stated), the figures for the inhibition in the assay with PEG-3 [1] and with PEG-3 [2] were 99.3% and 101%, respectively.
Turning to `COc1ccc(C2NCCc3c2[nH]c2ccccc32)cc1COc1ccc(F)cc1` (configuration not stated), the inhibition in the assay with PEG-3 [1] was 98.9%; with PEG-3 [2], 101%.
Turning to `CN(C)CC1CCC/C(=C\c2ccc(OC(=O)/C=C/c3ccccc3)cc2)C1=O` (configuration not stated), the inhibition with PEG-3 [1] is 97.5%; in the assay with PEG-3 [2], 102%.
For `CC(C)n1cc(CN2CCC(C(=O)Nc3cccc(-c4cccc(Cl)c4)c3)CC2)cn1`, the inhibition in the assay with PEG-3 [1] stood at 99.3%; with PEG-3 [2] it was 101%.
On the same counts, the results for `CCCCN(C)CCNC(=O)c1cc(-c2cccnc2)nc2ccc(S(=O)(=O)N3CCC(C)CC3)cc12` are 100% and 96.1%.
The like results for `Cc1ccc(CC2(OCCN(C)C)CCC(C(C)(C)C)CC2)cc1` (configuration not stated) were, in that order, 99.6% and 97.3%.
For the compound `CC1CCCCN1C(=O)c1cccc(NC2=C(Cl)C(=O)N(Cc3ccccc3)C2=O)c1` (configuration not stated), the inhibition with PEG-3 [1] and in the assay with PEG-3 [2] was 101% each time.
On to `Cc1ccc(-c2cc(C(=O)Nc3nccs3)c3ccccc3n2)c(C)c1`, for which the values for the inhibition with PEG-3 [1] and with PEG-3 [2] were 34% and 56.2%, respectively.
The like results for `COC(=O)c1ccc(OCC2c3cc(OC)c(OC)cc3CCN2C(=O)c2ccco2)cc1` (configuration not stated) were, in that order, 77.9% and 73.5%.
As for `CN(C)CC1CCC/C(=C/c2ccc(Cl)cc2)C1=O` (configuration not stated), the results for the inhibition in the assay with PEG-3 [1] and with PEG-3 [2] were 102% and 98.7%, respectively.
Consider `CC(=O)Nc1ccc(S(=O)(=O)N(Cc2cccnc2)Cc2cc3ccccc3[nH]c2=O)cc1`, for which the inhibition with PEG-3 [1] is 11.2%; in the assay with PEG-3 [2], -18.5%.
`COc1ccc(C(O)(CCC(C)C)C(CN2CCOCC2)c2ccccc2)cc1` (configuration not stated): the inhibition amounted to 96.5% in the assay with PEG-3 [1] and 101% with PEG-3 [2].
The like results for `CCc1ccc(OCCNc2cc(N3CCNC(C)C3)ccc2[N+](=O)[O-])cc1` (configuration not stated) were, in that order, 99.6% and 101%.
The like results for `CC1(C(=O)NCc2cccc3ccccc23)CCN1C(=O)Cc1ccc(-c2ccccc2)cc1` (configuration not stated) were, in that order, 52.6% and 43.6%.
On the same counts, the results for `CC(=O)c1c(NCCc2ccccc2)nc(=S)n(-c2ccccc2)c1C` are 99.6% and 99%.
Turning to `Cn1nnnc1Sc1ncnc2scc(-c3ccsc3)c12`, the inhibition with PEG-3 [1] and with PEG-3 [2] was 102% throughout.
Regarding `COc1cc2ccccc2cc1C(=O)N(CCN(C)C)c1nc2c(OC)ccc(OC)c2s1`, the inhibition in the assay with PEG-3 [1] turned out to be 98.2%; in the assay with PEG-3 [2], 101%.
For `CC(=O)Nc1cccc(-c2ccnc3c2CC(C)(C(=O)Nc2cccc(C(F)(F)F)c2)O3)c1` (configuration not stated), the inhibition in the assay with PEG-3 [1] stood at 92.6%; in the assay with PEG-3 [2], 88.4%.
For `COc1ccc(NS(=O)(=O)c2ccc3ccccc3c2)c2ncccc12`, the inhibition with PEG-3 [1] turned out to be 57.9%; with PEG-3 [2] it was 73.1%.
As to `CC(C(=O)NC1CCCC1)N(C(=O)Cn1nnc(-c2ccc(F)cc2)n1)c1ccccc1F` (configuration not stated), the results for the inhibition with PEG-3 [1] and with PEG-3 [2] were 99.3% and 102%, respectively.
`CCN1CCN(Cc2ccc(NC(=O)c3cc(NC(=O)c4ccno4)cc(OC)c3)cc2C(F)(F)F)CC1`: the inhibition with PEG-3 [1] is 95.5%; with PEG-3 [2] it was 102%.
For the compound `CC(=O)c1ccc(Nc2cc(C)nc3ccc(C)cc23)cc1`, the inhibition in the assay with PEG-3 [1] came out at 99.2%; with PEG-3 [2], 102%.
Turning to `CCCCCCCNC(=O)C1(CC2CC(c3ccccc3)=NO2)CCNCC1` (configuration not stated), the inhibition with PEG-3 [1] is 97.9%; with PEG-3 [2], 98.7%.
For `COc1ccc2sc3cccc(NCCN(C)C)c3c(=O)c2c1`, the inhibition in the assay with PEG-3 [1] stood at 98%; with PEG-3 [2], 99.2%.
For the compound `CCOC(=O)c1c(NC(C)=O)sc2c(OCC(O)CN(CC)CC)c(Br)ccc12` (configuration not stated), the inhibition stood at 102% in the assay with PEG-3 [1] and 98.6% in the assay with PEG-3 [2].
As to `COc1ccccc1NC(=S)NC1CCCCCCCCCCC1`, the inhibition with PEG-3 [1] is 48.3%; with PEG-3 [2], 102% [run 2, dose range 1, at 50 µM].
Consider `CCN1C/C(=C/c2ccc(N3CCOCC3)cc2)C(=O)/C(=C/c2ccc(N3CCOCC3)cc2)C1`, for which the inhibition with PEG-3 [1] amounted to 94.6%; with PEG-3 [2], 96.4%.
Regarding `CCCn1c(=N)n(CC(=O)c2ccc(Cl)cc2)c2ccccc21`, the inhibition came out at 101% in the assay with PEG-3 [1] and 100% with PEG-3 [2].
On to `CC(C)CC1C(=O)N(Cc2cn(CCC3OCCO3)nn2)CCS(=O)(=O)N1Cc1ccc(-c2ccc(F)cc2)cc1` (configuration not stated), for which the inhibition turned out to be 98.1% with PEG-3 [1] and 93.8% with PEG-3 [2].
Regarding `Cc1cc2c(c(/C=C/C(=O)c3ccccc3)c1)OC1(C=C2)Oc2ccccc2C(=O)N1C` (configuration not stated), the inhibition came out at 102% in the assay with PEG-3 [1] and 101% with PEG-3 [2].
With `CN(C)CCNc1ncnc2c1sc1nc(N3CCOCC3)c3c(c12)CC(C)(C)SC3`, the inhibition with PEG-3 [1] came out at 98%; with PEG-3 [2], 101%.
On to `O=S(=O)(/N=C(/Sc1ccccc1)c1ccccc1)c1ccccc1`, for which the inhibition in the assay with PEG-3 [1] came out at 102%; in the assay with PEG-3 [2] it was 101%.
On the same counts, the results for `CC(=O)Nc1ccc(S(=O)(=O)N(Cc2ccco2)Cc2cc3ccccc3[nH]c2=O)cc1` are 91.7% and 71.7%.
`CCC(C)Sc1ccc(-c2nc3ccccn3c2NCc2ccccc2)cc1OC` (configuration not stated): the inhibition with PEG-3 [1] came to 102%; with PEG-3 [2], 89.4%.
Regarding `O=C(c1ccoc1)N1CCN(c2cc(-c3ccccc3)nc3cc(-c4ccccc4)nn23)CC1`, the inhibition turned out to be 58.2% in the assay with PEG-3 [1] and 66% with PEG-3 [2].
As for `CN1CCC(N(C)S(=O)(=O)c2ccc(NC(=O)COc3ccc(Br)cc3Cl)cc2)CC1`, the values for the inhibition in the assay with PEG-3 [1] and in the assay with PEG-3 [2] were 99.8% and 101%, respectively.
Turning to `CN(C)CCCN(C(=O)c1ccc(S(=O)(=O)N(C)Cc2ccccc2)cc1)c1nc2cc3c(cc2s1)OCO3`, the inhibition came to 100% with PEG-3 [1] and 99.3% in the assay with PEG-3 [2].
For the compound `Cc1cc(C)c2ccc(N)nc2c1O`, the inhibition with PEG-3 [1] was 70.1% [run 1, dose range 1, at 50 µM]; with PEG-3 [2], 67.1% [run 2, dose range 1, at 50 µM].
The like results for `COc1ccc(OC)c(-c2cc(C(=O)N3CCN(c4ncccn4)CC3)c3ccccc3n2)c1` were, in that order, 54.9% and 59.3%.
